# Assay results published in PubChem BioAssay AID2401 (Southern Research Specialized Biocontainment Screening …, 2010).
# Hit rate of the full screen: of about 2,200 compounds, about 530 (24%) were called active.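 How the source made its calls: active means inhibition above a set limit at one or more concentrations of the dose series; inactive means inhibition under that limit at every dose.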 The list is a sample of the results. Results with a measured potency or affinity are listed apart.
# Assay: nmpC-GFP reporter counter-screen in S. Typhimurium, dose response, counter-screen for PhoP regulon inhibitor project, Salmonella Typhimurium, GFP fluorescence (AID 2401);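 further: S. typhimurium with Mg-insensitive nmpC-GFP reporter grown at 10 µM Mg2+; drop in reporter fluorescence reflects general culture growth inhibition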
# Settings: 4 h; series mostly up to 150 µM; inhibition: at the top concentration
row,Compound,inhibition
1,CCN(C(=O)COc1cc(=O)n(CC)c2ccccc12)c1cccc(Cl)c1,-6.53% (inactive)
2,O=C(c1ccc(Oc2ccccc2)cc1)c1nc2c(n1O)CCCC2,14.3% (inactive)
3,CC(C)(C)c1cc2cccnc2n1Cc1cccc(Cl)c1,-26.7% (inactive)
4,Nc1ncncc1-c1ccc([N+](=O)[O-])cc1,36.5% (inactive)
5,O=C(Cn1ncc2c(=O)oc3ccccc3c21)N1CCN(c2ccccn2)CC1,-15.8% (inactive)
6,O=C1CC(SCc2nc3ccccc3[nH]2)C(=O)N1c1ccc(Cl)cc1 (stereo not given),-18.6% (inactive)
7,Cc1ccc(C(=O)CSC2=C(C#N)C(c3ccco3)CC(=O)N2)c(C)c1 (stereo not given),-15.7% (inactive)
8,O=c1cc(-c2ccc([N+](=O)[O-])cc2)nc2cc(-c3ccc(Cl)cc3)[nH]n12,-32% (inactive)
9,Cc1ccc2cccc(Oc3ncnc4scc(-c5ccccc5)c34)c2n1,-17.1% (inactive)
10,CN1c2ccccc2C(=O)NC1c1ccc([N+](=O)[O-])s1 (stereo not given),-3.11% (inactive)
11,NC(CSC12CC3CC(CC(C3)C1)C2)C(=O)O (stereo not given),-19.5% (inactive)
12,Cc1cc(-c2nnc(-c3ccccc3)c(-c3ccccc3)n2)c(C)o1,-11.2% (inactive)
13,Cc1ccc(-n2c(C)cc(/C=N/NC(N)=S)c2C)cc1,29.6% (inactive)
14,CCn1c2ccccc2c2cc(/C=N/NC(=O)c3ccccc3)ccc21,6.74% (inactive)
15,O=C(N/N=C/c1ccco1)c1cccc(S(=O)(=O)Nc2ccccc2Cl)c1,-10.1% (inactive)
16,CCN(CC)S(=O)(=O)c1cccc(C(=O)NC(Cc2c[nH]c3ccccc23)c2nnc3n2CCC3)c1 (stereo not given),-14.8% (inactive)
17,O=C1c2ccccc2C2=Nc3ccccc3SC(c3cccc(F)c3)C12 (stereo not given),18% (inactive)
18,CC1C(C#N)=C(N)OC2=C1C(=O)CCC2 (stereo not given),-0.77% (inactive)
19,Cc1cccc(NC(=O)CCC(=O)OCc2ccc(Br)cc2)c1,-16% (inactive)
20,Cc1ccnc2nc(C(=O)Nc3ccc4c(c3)OCO4)nn12,-5.04% (inactive)
21,CN(C)c1ccc([C@@H]2[C@@H]([N+](=O)[O-])[C@H]3C=Cc4ccccc4N3[C@H]2C(=O)c2ccc(Cl)cc2)cc1,33.2% (inactive)
22,COc1ccc(OC)c(/C=N/NC(=O)c2cc3c(OC)c(OC)ccc3[nH]2)c1,-7.95% (inactive)

row,Compound,inhibition
1,O=C(Cc1cccs1)Nc1cccc(-c2nc3cc4ccccc4cc3[nH]2)c1,-6.72% (inactive)
2,Cc1cc(/C=N/n2cnnc2)c(C)n1-c1ccc(OCc2ccc(F)cc2)cc1,-15.3% (inactive)
3,O=C(O)CC(NC(=S)NCc1ccccc1)C(=O)O (stereo not given),-29.4% (inactive)
4,COC(=O)c1ccc(Nc2cc(C)nc3ccccc23)cc1,-28.9% (inactive)
5,COc1ccc(/C=N/Nc2cc(C)nc3c(C)cccc23)cc1,2.4% (inactive)
6,O=c1c2oc3ccccc3c2ncn1Cc1ccc(Cl)cc1,-19.4% (inactive)
7,Cc1c(C(c2cccc([N+](=O)[O-])c2O)c2c(C)n(C)n(-c3ccccc3)c2=O)c(=O)n(-c2ccccc2)n1C,5.18% (inactive)
8,Cc1[nH]n(-c2ccccc2)c(=O)c1-c1ccc(Cl)cc1,-3.67% (inactive)
9,COc1ccc(OC)c(NC(=O)c2ccccc2NS(=O)(=O)c2cccc3cccnc23)c1,-10.6% (inactive)
10,Nc1nnc(SCc2ccc3c(c2)OCO3)s1,-26.3% (inactive)
11,CCOC(=O)C(NS(=O)(=O)c1ccccc1)(C(F)(F)F)P(=O)(OCC(C)C)OCC(C)C (stereo not given),-23.4% (inactive)
12,c1ccc(-c2cc(CSc3nc4ccccc4[nH]3)on2)cc1,1.38% (inactive)
13,Cc1ccc(N=Cc2sc(O)c3ccccc23)cc1,-41.8% (inactive)
14,N=c1sccn1CC(=O)Nc1ccccc1Oc1ccccc1,-13% (inactive)
15,O=C(NCCNc1ccc([N+](=O)[O-])cc1C(F)(F)F)c1ccc(F)cc1,31.5% (inactive)
16,O=C(NCCNc1ccc([N+](=O)[O-])cc1C(F)(F)F)c1ccccc1F,-7.25% (inactive)
17,O=C(NCC(=O)N(c1cccnc1)C(C(=O)NCc1ccco1)c1ccccc1)c1ccco1 (stereo not given),9.19% (inactive)
18,COc1ccc(N2C(=O)[C@@H]3[C@H](C2=O)[C@H]2c4ccccc4C=CN2[C@@H]3C(=O)Nc2ccccc2)cc1,28% (inactive)
19,CCCc1cc(C(=O)Cc2ccc(C(=O)OCC)o2)c(O)cc1O,23.5% (inactive)
20,CCOc1ccccc1NS(=O)(=O)c1ccc(Br)s1,-23.1% (inactive)
21,O=C(Oc1ccc(N(Cc2cccs2)C2=NS(=O)(=O)c3ccccc32)cc1)c1ccc(Cl)cc1,28.4% (inactive)
22,COc1ccc2c(c1)CC/C(=C\Nc1ccc3c(c1)OCO3)C2=O,-15.1% (inactive)

row,Compound,inhibition
1,CCN(CC)CCNC(=O)c1cn(CC)c2cc(N3CCN(C(=O)c4ccco4)CC3)c(F)cc2c1=O,-18% (inactive)
2,CN(C)CCNC(=O)c1ccc(COCC(F)(F)F)cc1,-10.8% (inactive)
3,COC(=O)COc1ccc(S(=O)(=O)Nc2ccccc2SC)cc1,-26.3% (inactive)
4,Cc1cc(CNC(=O)Nc2ccc3c(c2)OCO3)nn1C,-5.69% (inactive)
5,Oc1ccc(Nc2nc(-c3cccs3)cs2)cc1,33% (inactive)
6,O=C(NCc1cn2ccsc2n1)Nc1ccc(Cl)cc1,-22.4% (inactive)
7,CC(C)c1ccc(NC(=O)N(CCc2nc3ccccc3[nH]2)C2CCCC2)cc1,-18.2% (inactive)
8,O=C1C2C3c4ccccc4C(c4ccccc43)C2C(=O)N1c1cccc2cccnc12 (stereo not given),-20.1% (inactive)
9,Brc1ccc2cccnc2c1,-23.6% (inactive)
10,C/C(=N/Nc1nc(-c2ccccc2)cc(-c2ccc(F)cc2)n1)c1cccc(N)c1,-5.41% (inactive)
11,CC(=O)Nc1c(C#N)c(C(C)(C)C)cn1C,1.65% (inactive)
12,CCOc1cc(C2C(C(=O)OC)=C(C)N=C3SCCC(=O)N32)ccc1OC(C)=O (stereo not given),-28.1% (inactive)
13,O=C(NCc1ccc2c(c1)OCO2)c1ccc(-n2cnnn2)cc1,-4.67% (inactive)
14,CCCN1C(=O)SC(CC(=O)Nc2ccc(Br)cc2)C1=O (stereo not given),8.66% (inactive)
15,CCn1c(C)cc(=S)c2ccccc21,-47% (inactive)
16,O=C(NCCCN1CCCC1=O)c1ccc(Cl)c(NS(=O)(=O)c2ccc(F)cc2)c1,-14.2% (inactive)
17,CC1CCCCN1Cc1cnc(Cl)s1 (stereo not given),-20.6% (inactive)
18,Oc1ccc(Br)cc1-c1ccn[nH]1,30.8% (inactive)
19,Cc1ccc(N(CC(=O)Nc2cccc(C)c2)S(=O)(=O)c2cccc3nonc23)cc1,1.6% (inactive)
20,Cc1ncc(C23CC4CC(CC(C4)C2)C3)[nH]1,-14.8% (inactive)
21,O=C1C2=C(NC(=S)NC2c2ccc(Cl)cc2)NC(c2ccc(Cl)cc2)N1c1ccc(Cl)cc1 (stereo not given),34% [at 75 µM] (inactive)
22,Cc1ccc(C=Nc2ccccc2C(N)=O)cc1,-19.9% (inactive)

row,Compound,inhibition
1,CC(C)CCn1c(SCC(=O)N2CC(=O)Nc3ccccc32)nc2scc(-c3cccs3)c2c1=O,8.29% (inactive)
2,C=CCNc1ncnc2ccc(Br)cc12,-22.4% (inactive)
3,c1coc(CNc2ncnc3ccccc23)c1,-7.32% (inactive)
4,CCOC(=O)N1CCN(S(=O)(=O)c2ccc(C(=O)NNc3nc4cc(C)cc(C)c4s3)cc2)CC1,27.3% (inactive)
5,c1ccc(CN2CCN(c3nc(-c4ccccc4)nc(-n4ccnc4)n3)CC2)cc1,-6.55% (inactive)
6,CCCOC(=O)Oc1ccc2c(=O)c(Oc3cc(C)cc(C)c3)coc2c1,-7.81% (inactive)
7,Cc1ccccc1NC(=S)NC1CCN(Cc2ccccc2)CC1,-15.9% (inactive)
8,OC1(c2ccc3ccccc3c2)CCN(Cc2ccccc2)C1 (stereo not given),8.53% (inactive)
9,O=C1c2cccc(OCC(=O)N3N=C(c4cccs4)CC3c3ccc(F)cc3)c2CCN1Cc1cccnc1 (stereo not given),-8.74% (inactive)
10,COc1ccc(O)c(/C=c2/sc3nc4cc(C)c(C)cc4n3c2=O)c1,-18.9% (inactive)
11,Cc1ccc2c(CN3CCC(C)CC3)cc(=O)oc2c1,2.64% (inactive)
12,O=C(Cn1cnc2ccccc2c1=O)NCc1ccco1,-11.4% (inactive)
13,CCn1nc(C(=O)OC(C(=O)c2c[nH]c3ccccc23)c2ccccc2)c2ccccc2c1=O (stereo not given),14.3% (inactive)
14,Cc1ccc(C)c(C(=O)NCc2ccncc2)c1,-45.6% (inactive)
15,CCOC(=O)c1ccc(N2CCN(c3ccc(F)cc3)CC2)c(NC(=O)Nc2cccc(OC)c2)c1,-10.5% (inactive)
16,CCN(CC)CCN(Cc1cc2cc3c(cc2[nH]c1=O)OCCO3)C(=O)NC1CCCCC1,11.3% (inactive)
17,N#Cc1c(-c2ccccc2)ccn(Cc2cccc(Cl)c2)c1=O,1.76% (inactive)
18,CSc1nnc(NC(=O)CCc2ccccc2)s1,13.7% (inactive)
19,O=C(CSc1nc(Nc2ccccc2)nc(N2CCOCC2)n1)Nc1ccc([N+](=O)[O-])cc1,-22.3% (inactive)
20,O=C(Nc1cc(C(F)(F)F)ccc1Cl)C(NCc1ccccc1)c1ccccc1 (stereo not given),-23.9% (inactive)
21,O=C(NNc1nc(-c2ccccc2)cs1)c1ccccc1,10.6% (inactive)
22,O=C(NC1CCCC1)c1ccc(Cl)s1,38.4% (inactive)

row,Compound,inhibition
1,COc1ccc(C2=Nc3cccc4cccc(c34)N2)cc1,28% (inactive)
2,CCN(CC)S(=O)(=O)c1ccc(C(=O)N2CCN=C2SCc2cccnc2)cc1,-24.8% (inactive)
3,Cc1cc(C)n2c(SCC(=O)NCc3ccco3)nnc2n1,-24.8% (inactive)
4,Cc1ccc2nc(-c3ccc(Br)o3)oc(=O)c2c1,-1.76% (inactive)
5,NC1=NC(=Nc2ccc(Br)cc2)c2ccccc21,19.6% (inactive)
6,Cn1cnnc1SCC(=O)Nc1cccc(C(=O)O)c1,-11.9% (inactive)
7,Nc1c(C(=O)Nc2ccc(F)cc2)sc2nc(-c3ccco3)ccc12,31.4% (inactive)
8,COc1ccc2nc(-c3ccccc3)cc(OC)c2c1,-9.85% (inactive)
9,Cc1cccc(-n2c(N)cc(=O)[nH]c2=S)c1,33.4% (inactive)
10,COc1ccc(OCCSc2nnc(-c3ccc(OC)cc3)n2N)cc1,-17.8% (inactive)
11,CCOC(=O)N1CCN(S(=O)(=O)c2ccc(C(=O)NNc3nc4c(C)cc(C)cc4s3)cc2)CC1,38.3% (inactive)
12,Oc1ccc(NCc2ccccc2OCc2ccccc2F)cc1,11.3% (inactive)
13,O=C(Nc1ccc(S(=O)(=O)N2CCCC2)cc1)c1ccc(CN2CCc3ccccc3C2)cc1,-24.6% (inactive)
14,O=C(C(=O)N1CCc2ccccc2C1)N1CCc2ccccc2C1,-29.3% (inactive)
15,c1ccc2c(c1)CCN(c1ncnc3c1[nH]c1ccccc13)C2,-20.7% (inactive)
16,NC(=O)N1OCC2COc3ccc4ccccc4c3C21 (stereo not given),1.89% (inactive)
17,Cc1ccc(NC(=O)COC(=O)C2(c3ccc(Cl)cc3)CCCC2)cc1,-25.7% (inactive)
18,COc1ccc(/C=C(\NC(=O)/C=C/c2ccco2)C(=O)NCCc2nc3ccccc3[nH]2)cc1,17.5% (inactive)
19,C=CCOc1ccccc1CNCCCN1CCOCC1,-23.9% (inactive)
20,FC(F)(F)C1=CC(c2ccc(Br)cc2)=NCCN1,20.8% (inactive)
21,CCCCC(=O)NCCNC(=O)c1cc(OCC(F)(F)F)ccc1OCC(F)(F)F,-16.7% (inactive)
22,CCOc1ccc2c(c1)nc(SCC(=O)c1ccc(Br)s1)n2C,-16.9% (inactive)
